SKKanGAS inh = inhibitors of SKKanGAS S. pyogenes growth in kanamycin (SK-promoter or general growth effect); BacTiter-Glo, 6 h; inhibition, % at 7.5 µM; 300,000 tested, 1.3% active;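 active = mean replicate score, as percent of positive control median, at least 50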;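 note: strain carries kanamycin resistance gene driven by streptokinase promoter and grows in 40 µg/ml kanamycin; loss of luminescence reflects streptokinase promoter inhibition or plain growth inhibition; 0% = median of DMSO wells and 100% = positive control at its reference dose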
MPTP inh = blocks calcium-induced mitochondrial swelling | AID 602449 | 360,000 tested, 1.4% active | isolated mouse mitochondria, Ca2+ swelling absorbance, 30 min | inhibition, % at 10 µM;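 active = inhibition of 50% or more, scaled per plate between neutral and stimulator controls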;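 note: 0% = DMSO wells given calcium and 100% = 1 mM EGTA wells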
CSC inhib = blocks cancer stem cells; cancer stem cell-like cells viability, luminescence; inhibition, % at 7.5 µM; 300,000 tested, 1.1% active; in the data active = inhibition above about 75%; tested in HMLE shEcad cells
NR3A LBD binder = modulators (binders) of human NR3A ligand-binding domain; NR3A LBD differential scanning fluorimetry, Tm shift; 0% = protein alone, 100% = glycine-bound protein; 340,000 tested, 2.5% active; Tm shift relative to glycine control, % at 25 µM;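 active = melting temperature shift of at least 10% of the positive control shift, at one fixed dose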
Beta cell apopt = blocks beta cell apoptosis. INS-1E cytokine-induced death, ATP luminescence, 48 h; percent of positive-control rescue, neutral wells zero. protection from apoptosis, % (no concentration beside the values). 300,000 tested, 0.8% active;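 active = Every replicate reaches about 75%, or at least half do and their mean reaches it too, limit read from the data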;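 note: 0% = cytokine-treated negative control wells and 100% = positive control rescue; higher means more ATP so stronger rescue from cytokine killing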
Mdm2-MdmX inh = human Mdm2/MdmX binding inhibition; 330,000 tested, 3% active; inhibition, % at 8 µM; SaOS-2 split-luciferase Mdm2/MdmX complementation, luminescence; O15151+Q00987;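 active = inhibition of at least 50% at 8 µM in the primary screen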
Target sequence (O15151 whole entry, looked up): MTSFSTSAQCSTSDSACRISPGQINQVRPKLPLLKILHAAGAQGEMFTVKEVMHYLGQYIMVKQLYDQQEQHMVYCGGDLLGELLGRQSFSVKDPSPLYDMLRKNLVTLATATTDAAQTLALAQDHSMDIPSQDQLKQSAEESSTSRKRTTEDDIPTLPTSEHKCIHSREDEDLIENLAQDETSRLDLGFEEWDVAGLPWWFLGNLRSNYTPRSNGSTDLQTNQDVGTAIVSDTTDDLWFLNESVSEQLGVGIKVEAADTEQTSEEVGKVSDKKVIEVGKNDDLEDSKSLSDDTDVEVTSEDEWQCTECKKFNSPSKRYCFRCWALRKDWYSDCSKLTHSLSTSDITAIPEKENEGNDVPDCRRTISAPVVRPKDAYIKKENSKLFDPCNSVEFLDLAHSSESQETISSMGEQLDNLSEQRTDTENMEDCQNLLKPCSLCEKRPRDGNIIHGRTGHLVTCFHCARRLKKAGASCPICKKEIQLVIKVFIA
Target sequence (Q00987 whole entry, looked up): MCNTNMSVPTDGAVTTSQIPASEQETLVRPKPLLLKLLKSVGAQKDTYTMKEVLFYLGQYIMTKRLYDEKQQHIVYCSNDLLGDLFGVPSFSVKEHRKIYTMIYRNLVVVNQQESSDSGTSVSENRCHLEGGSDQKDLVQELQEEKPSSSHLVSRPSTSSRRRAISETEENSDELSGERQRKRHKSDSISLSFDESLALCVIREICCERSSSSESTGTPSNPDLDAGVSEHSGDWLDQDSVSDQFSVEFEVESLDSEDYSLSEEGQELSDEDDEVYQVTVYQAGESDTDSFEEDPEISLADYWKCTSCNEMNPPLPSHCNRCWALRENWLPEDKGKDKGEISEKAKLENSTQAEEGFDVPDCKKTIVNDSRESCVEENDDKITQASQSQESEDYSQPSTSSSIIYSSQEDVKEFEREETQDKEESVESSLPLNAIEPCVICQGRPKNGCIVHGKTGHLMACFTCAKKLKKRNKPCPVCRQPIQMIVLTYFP
Mdm2 MdmX conf = human Mdm2/MdmX binding inhibition, confirmed; shares compounds with Mdm2-MdmX inh; luminescent assay; inhibition, % at 8 µM; 10,000 tested, 55% active; AID 489028; in the data active = inhibition above about 40%
Full FLuc ctr = inhibits full-length luciferase, flagging false Mdm2/MdmX hits; 6,200 tested, 77% active; shares compounds with Mdm2-MdmX inh; inhibition, % at 8 µM; SaOS-2 full-length luciferase counterscreen, luminescence; AID 504607;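 active = mean inhibition at 8 µM reaching about 37%, which flags the compound as non-specific, limit read from the data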;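 note: p53-null SaOS-2 cells with luciferase driven by a doxycycline-inducible promoter; compound on cells about two nights before reading with doxycycline added after day one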
* hit, by the source's call; ? = inconclusive; / = no result given. Only some compounds are listed: those with a hit (about 6.9% of all), similar ones and a draw of the others.

SMILES	SKKanGAS inh	MPTP inh	CSC inhib	NR3A LBD binder	Beta cell apopt	Mdm2-MdmX inh	Mdm2 MdmX conf	Full FLuc ctr
CCOc1ccc(N2CC(C(=O)NCc3ccc4c(c3)OCO4)CC2=O)cc1 (stereo not given)	-5.3	0.0	-13.0	1.0	/	8.7	/	/
CCC(C)SCC(=O)Nc1ccc(S(=O)(=O)N2CCOCC2)cc1OC (stereo not given)	-7.4	0.7	-11.4	-1.3	-2.2	3.7	/	/
CCc1nc2ccc(C(=O)N(C)Cc3ccco3)cn2c1N(C)Cc1ccc(OC)cc1	/	0.8	/	/	/	/	/	/
NCC(=O)Nc1ccc(Cl)cc1C(=O)c1ccc[nH]1	-5.5	0.0	/	0.5	/	63.5*	66.3*	40.4*
COc1cc(C(=O)Nc2ccc(-c3nc4cc(C)ccc4o3)c(O)c2)cc(OC)c1OC	103.3*	8.9	72.1	35.4*	28.3	74.0*	52.4*	40.7*
COc1ccc2nc(SCC(=O)NC(C)(C)C)[nH]c2c1	4.0	0.8	/	1.6	/	6.7	/	/
O=C(OCn1ncc(Cl)c(Cl)c1=O)c1cccc(C(F)(F)F)c1	5.3	-1.0	23.0	-1.3	6.8	82.4*	100.2*	52.3*
CCCCC(=NCCc1c(C)[nH]c2ccccc12)C1=C(O)CC(c2ccccc2)CC1=O (stereo not given)	29.2	-0.9	66.8	-4.9	9.7	57.4*	44.5*	59.2*
COc1ccc(C2C(C#N)=C(N)Oc3cc(O)ccc32)cc1C (stereo not given)	/	3.8	5.6	-7.9	2.1	14.6	/	/
O=C(N/N=C(\Cc1ncc[nH]1)c1ccccc1)c1ccncc1	-2.9	0.4	78.5*	-1.1	100.8*	66.5*	62.9*	30.3
O=C(CS(=O)(=O)Cc1ccccc1)NCCc1ccc(F)cc1	-3.7	0.8	-13.6	0.6	-6.9	11.3	/	/
Cc1sc2ncnc(N3CCC(C(=O)Nc4ccc(C#N)cc4)CC3)c2c1C	8.2	0.8	-8.9	-6.1	-7.8	39.3	/	/
CC(=O)N1CCOc2ccc(S(=O)(=O)NCC3CCC(C(=O)Nc4ccc(C)cn4)CC3)cc21 (stereo not given)	-3.3	0.3	-12.9	-0.2	19.6	36.0	/	/
Cc1ccc(S(=O)(=O)N2C(=O)/C(=C3\SC(=S)NC3=O)c3ccccc32)cc1	10.4	/	39.6	/	4.9	51.0*	36.5	82.0*
Cc1cccc(NC(=O)c2nc[nH]c2C(=O)N[C@H](C)c2ccccc2)c1	/	0.4	?	-4.7	1.7	56.7*	37.8	49.6*
O=C(C=Cc1cccc(O)c1)c1ccccc1O	/	5.5	/	0.6	/	/	/	/
Cc1cccc(/C(N)=N/OC(=O)N2CCOCC2)c1	-2.6	-1.9	9.1	0.3	5.9	85.9*	48.7*	105.3*
Cc1sc2ncnc(N3CCCCC3)c2c1C	0.2	1.1	-10.9	-1.1	-8.4	-22.5	/	/
Cc1cc(C)nc(SCc2ccc(C(=O)N/N=C/c3cccc(O)c3O)cc2)n1	7.9	4.2	109.9*	3.5	95.3*	74.9*	67.8*	35.2
c1ccc(-c2nc(-c3cccs3)[nH]c2-c2ccccc2)cc1	1.6	4.1	6.8	2.0	12.5	32.8	/	/
O=C(c1ccc2nc[nH]c2c1)N1CCN(c2ncc(C(F)(F)F)cc2Cl)CC1	1.1	1.0	4.1	4.6	4.7	12.6	/	/
Cc1cc(C)c2c(N)c(C(=O)c3ccc(Cl)cc3Cl)sc2n1	-6.4	0.0	10.8	3.3	15.9	70.5*	75.2*	59.6*
CCOc1nc(N=C(N)N)nc2c(C)cccc12	-2.1	3.1	-15.8	-1.9	48.2	56.2*	29.6	/
CC1(C)C(=O)N(c2ccccc2)C1c1ccccc1O (stereo not given)	-1.0	-0.5	?	-0.4	-2.7	59.3*	46.4*	74.7*
Cc1ccc(S(=O)(=O)Nc2nc(-c3ccccc3)cs2)cc1	21.9	0.8	-6.0	-3.6	-0.3	6.5	/	/
COc1ccc(NC(=O)c2cc(-c3ccncc3)nc3ccccc23)c(OC)c1	/	7.4	/	-1.0	12.5	0.0	/	/

Bioassay records: PubChem BioAssay, several laboratories
